Holding throughout (assay): NCI-60 one-dose screen, 48 h (100 = growth as untreated, 0 = no growth, -100 = all killed)
Common to all, as to conditions: 10 µM unless noted

The test system of assay [1] is NCI-H23 lung.
Assay [2] deals with NCI-H226 lung.
Assay [3] relates to NCI-H322M lung.
The test system of assay [4] is HOP-62 NSCLC.
The subject of assay [5] is NCI-H460 lung.
The test system of assay [6] is HOP-92 NSCLC.
In assay [7] the test system is NCI-H522 lung.
In assay [8] the test system is A549/ATCC NSCLC.
For assay [9], the system named is 786-0 renal.
Assay [10] relates to COLO 205 colon.
Assay [11] concerns DU-145 prostate.
In assay [12] the test system is K-562 leukemia.
In assay [13] the test system is MALME-3M melanoma.
Assay [14] deals with MDA-MB-231 breast.
Assay [15] relates to RXF 393 renal.
Assay [16] concerns SF-268 CNS.
In assay [17] the test system is SF-295 CNS.
The subject of assay [18] is SF-539 CNS.
The subject of assay [19] is UACC-257 melanoma.
Assay [20] relates to M14 melanoma.

The panel holds about 83,000 compounds, 20% with a hit somewhere; the sample as a whole holds those more often.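 Each cell line was grown in a 96-well plate and treated with one concentration of compound for 48 hours. Values below 10 were considered active.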 A number with no mark means an inactive call. Calls of active or inactive are those of the source.

For the compound `CC1=NC(=S)NC(c2ccccc2)/C1=C1/CC(c2ccccc2O)NN1` (stereo not given), the growth in assay [1] is 92.5%; in [2] it was 97%; in assay [3], 101%; in [4], 92.7%; in assay [5] it was 104%; in assay [6], 84.5%. Besides, the growth was 96.3% in assay [7]; 100% in assay [8]; 100% in assay [9]; 105% in assay [10]; 101% in assay [11]; 99.4% in [12]. For the same compound, the growth was 97.9% in assay [13]; 94.8% in assay [14]; 103% in assay [15]; 93.3% in [16]; 100% in [17]; 93.4% in [18]. For the same compound, the growth is 107% in assay [19] and 97.3% in assay [20].
As to `COc1cc2c(c(OC)c1OC)CCC(c1cccc(C(=O)Nc3ccc([N+](=O)[O-])cc3)c1)O2` (stereo not given), the growth was 47.2% in [1]; 48.3% in assay [2]; 68.3% in [3]; 76.7% in [4]; 58.8% in assay [5]; 42.6% in [6]. The growth in [7] was 49.6%; in [8], 55.2%; in [9], 70.1%; in assay [10], 73.2%; in assay [11], 57%; in assay [12], 21.8%. Also, the growth was 68.3% in [13]; 37.1% in [14]; 69.8% in assay [15]; 59.3% in assay [16]; 39.8% in assay [17]; 76.2% in assay [18]. The growth in assay [19] is 50.9%; in assay [20], 30.7%.
As to `COc1ccccc1/C=C/C1=C(C)CCC(c2ccccc2OC)C1C` (stereo not given), the growth was 26.8% in assay [1]; 45.8% in assay [2]; 33.4% in assay [3]; 17.3% in [4]; 3.73% (active) in [5]; -35% (active) in assay [6]. The growth in [7] is -45% (active); in assay [8], 21.2%; in [9] it was 12%; in assay [10], -45.3% (active); in assay [11], -8.51% (active); in assay [12], 18.2%. Further, the growth was 80.9% in assay [13]; 17.2% in [14]; 28.5% in assay [15]; 16.3% in [16]; -45.9% (active) in assay [17]; 0.327% (active) in assay [18]. In addition, the results for the growth in assay [19] and in [20] were 57.9% and -10.7% (active), respectively.
`O=C(Nc1ccccc1C(F)(F)F)C1=NCCCCN1`: the growth is 98.5% in [1]; 96.1% in assay [2]; 95.1% in assay [3]; 100% in assay [4]; 105% in assay [5]; 97.9% in assay [6]. For the same compound, the growth was 86.8% in assay [7]; 102% in assay [8]; 98.8% in assay [9]; 110% in assay [10]; 106% in [11]; 94.4% in assay [12]. For the same compound, the growth is 103% in [13]; 102% in assay [14]; 97% in assay [15]; 96.8% in assay [16]; 93.6% in assay [17]; 96.1% in assay [18]. The growth was 99% in assay [19] and 98.3% in assay [20].
Regarding `CC1OC(C(=O)N2CCN(CCO)CC2)CC1COC1CCCCC1` (stereo not given), the growth is 94% [50 µM] in assay [1]; 84.3% [50 µM] in [2]; 90.9% [50 µM] in assay [3]; 85.7% [50 µM] in assay [4]; 100% [50 µM] in assay [5]; 87% [50 µM] in assay [6]. In addition, the growth in [7] was 93.2% [50 µM]; in assay [8], 94.2% [50 µM]; in [9], 109% [50 µM]; in assay [10] it was 105% [50 µM]; in assay [11], 105% [50 µM]; in assay [12], 91.6% [50 µM]. The growth in assay [13] was 88.2% [50 µM]; in [14] it was 94.5% [50 µM]; in assay [15], 102% [50 µM]; in [16], 97.2% [50 µM]; in [17] it was 102% [50 µM]; in assay [18], 97.8% [50 µM]. The results for the growth in assay [19] and in assay [20] were 98% [50 µM] and 100% [50 µM], respectively.
On to `Cn1cc(-c2ccc3occ(-c4cccc(-c5ccncc5)c4)c3n2)cn1`, for which the growth in [1] is 19.5%; in assay [2], 33.6%; in assay [3], 34.3%; in [4], 13.9%; in assay [5], 13.5%; in [6], 50.6%. Also, the growth in assay [7] was -18.5% (active); in [8], 17.7%; in assay [9], 17.7%; in assay [10], 14.7%; in [11], 26.9%; in assay [12], 8.55% (active). Besides, the growth in assay [13] is 21.2%; in assay [14], 35.4%; in assay [15], 4.67% (active); in [16], 28.5%; in assay [17], 1.64% (active); in assay [18] it was -23% (active). In addition, the growth in [19] is 40.9%; in assay [20] it was 1.71% (active).
